Efflux pump inh – blocks antifungal efflux pumps in multiplex yeast assay; S. cerevisiae Candida pump triplex, Nile Red efflux; inhibition, % at 10 µM; 330,000 tested, 0.44% active;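 active = plate passing quality check with inhibition over a set limit, or well fluorescence over plate mean plus 4 SD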;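 note: Nile Red retained in pooled yeast measured as flow cytometry median fluorescence; higher means more Nile Red kept so more efflux inhibition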
GRK2 inh – blocks RNA aptamer binding to human GRK2; P25098; bead flow cytometry, FAM-aptamer displacement from GRK2; inhibition of aptamer binding, % at 10 µM; 330,000 tested, 0.59% active; AID 488847;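 active = inhibition of aptamer binding above 40%, roughly 3 SD of noise, on plates passing a quality check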;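 note: median bead fluorescence of bound FAM aptamer so fluorescent compounds give negative values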
Target sequence (P25098 whole entry, looked up): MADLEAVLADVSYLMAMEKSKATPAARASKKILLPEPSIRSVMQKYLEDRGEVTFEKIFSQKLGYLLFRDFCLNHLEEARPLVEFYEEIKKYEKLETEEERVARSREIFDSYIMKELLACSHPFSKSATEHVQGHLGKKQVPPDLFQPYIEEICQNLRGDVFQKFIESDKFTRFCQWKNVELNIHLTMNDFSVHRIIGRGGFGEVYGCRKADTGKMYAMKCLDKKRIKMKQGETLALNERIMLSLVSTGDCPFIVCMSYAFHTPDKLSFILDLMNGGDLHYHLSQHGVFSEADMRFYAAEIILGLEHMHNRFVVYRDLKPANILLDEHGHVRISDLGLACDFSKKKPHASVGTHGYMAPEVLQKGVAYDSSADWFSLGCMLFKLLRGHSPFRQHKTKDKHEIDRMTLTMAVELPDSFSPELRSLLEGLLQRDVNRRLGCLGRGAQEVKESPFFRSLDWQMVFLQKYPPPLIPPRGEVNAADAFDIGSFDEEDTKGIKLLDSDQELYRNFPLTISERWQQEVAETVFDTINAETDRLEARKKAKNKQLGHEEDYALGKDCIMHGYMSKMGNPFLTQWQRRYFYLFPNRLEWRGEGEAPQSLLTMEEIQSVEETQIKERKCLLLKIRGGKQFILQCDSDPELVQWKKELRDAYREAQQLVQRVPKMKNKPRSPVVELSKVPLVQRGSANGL
ATG4B inhibitor – ATG4B (human) cysteine protease inhibition; Q9Y4P1; ATG4B cleavage of LC3-PLA2, NBD-HPC fluorescence, 1 h; inhibition, % at 8.33 µM; 340,000 tested, 0.51% active; AID 504462; in the data active = inhibition above about 40%
CR mimetic SO – caloric restriction mimetics inhibiting age-related superoxide in yeast | S. cerevisiae aged cells, superoxide DHE fluorescence; hits give low values | superoxide response (% of plate mean), % at 10 µM | 330,000 tested, 0.18% active;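 active = superoxide response under a set limit, about three screen SD below normal, cut at about 65% in these data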;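 note: yeast aged for seven days with compound at 30 °C before DHE staining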
GRK2 CP1 – confirmation of human GRK2 inhibitors displacing RNA aptamer. shares compounds with GRK2 inh. bead-bound GRK2, FAM-aptamer displacement, flow cytometry. aptamer displacement, % at 10 µM. 2,000 tested, 4% active. AID 504451;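 active = aptamer displacement above 40%, near three times the noise of non-fluorescent compounds, on plates passing quality checks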;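 note: negative values mostly reflect intrinsic compound fluorescence rather than true enhancement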
Aptamer quench 1 – counter-screen for GRK2 aptamer inhibitors: fluorescent aptamer quenchers; shares compounds with GRK2 inh; Fluorescent RNA aptamer beads, quenching, flow cytometry; hits give high values; fluorescence change (kMESF span), kMESF (no concentration beside the values); 110 tested, under 10 active;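 active = compounds whose bead fluorescence drops by more than 37 kMESF across the dose range, marking them as dye quenchers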
Aptamer quench SP – quenches fluorescent RNA aptamer, GRK2 hit artifact; fluorescence response (% of DMSO), % at 10 µM; Carboxyfluorescein RNA aptamer on beads, flow cytometry quenching; hits give low values; shares compounds with GRK2 inh; 2,000 tested, under 10 active;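 active = compounds that quench the bead-bound fluorescent RNA probe, cutting fluorescence to under half of the solvent control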;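 note: counterscreen run without GRK2 so only probe quenching by compound is measured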
GRK2 CP2 – confirmation of human GRK2 inhibitors binding RNA aptamer site. shares compounds with GRK2 inh. bead-bound GRK2, FAM-aptamer displacement, flow cytometry. inhibition of aptamer binding, % at 10 µM. 360 tested, under 10 active. AID 504782;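 active = inhibition of aptamer binding above 40%, about triple the noise seen with nonglowing compounds, on plates passing quality control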;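 note: negative values mostly come from compounds that fluoresce themselves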
FAM quench SP – quenches fluorescent RNA aptamer, GRK2 hit artifact. fluorescence response vs DMSO, % at 10 µM. 360 tested, under 10 active. shares compounds with GRK2 inh. AID 588494. carboxyfluorescein RNA aptamer beads, flow cytometry quenching; hits give low values;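 active = response vs DMSO under 50%, meaning signal dropped by over half, treated as fluorescence quencher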;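 note: labelled aptamer on streptavidin beads without GRK2 as a quench counter-screen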
Numbers stand for hits; - = inactive; . = no result given. Shown are actives, neighbours in structure and some others; about 1.6% of the full set was active somewhere.

SMILES	Efflux pump inh	GRK2 inh	ATG4B inhibitor	CR mimetic SO	GRK2 CP1	Aptamer quench SP	others
CC(=O)Nc1nc2c(ccc3ccccc32)s1	-	-	-	-	.	.	GRK2 CP2=-;FAM quench SP=-
Cc1cccc(C(=O)NC(=S)Nc2cccc3nc(C)ccc23)c1	-	-	-	-	.	.
O=C(O)c1ccccc1-c1ccc(/C=c2\sc3nc4cc(Br)cnc4n3c2=O)o1	-	99.0	-	-	89.9	-	Aptamer quench 1=-
COc1ccc(OC)c(-n2c(SC)nnc2-c2c[nH]c3ccccc23)c1	-	100	-	-	-	-
CC(=O)N/C(=C\c1ccccc1)C(=O)NCc1ccc2c(c1)OCO2	-	64.0	-	-	-	-
COc1ccccc1CNS(=O)(=O)c1ccc(-c2cnc(C3CC3)o2)cc1	-	-	-	-	.	.
O=C(Nc1ccccc1)c1ccc(CN2CCc3ccccc3C2)cc1	-	100.0	-	-	.	.	GRK2 CP2=-;FAM quench SP=-
Cc1ccc(Cl)c(OCC(=O)Nc2ccc(S(=O)(=O)NC3=NCCCCC3)cc2)c1	-	-	-	-	.	.
Cc1ccc(CNC(=O)C2CCCN(S(=O)(=O)c3ccc(-n4cnnn4)cc3)C2)cc1 (configuration not stated)	-	-	-	-	-	-
COc1ccc(Cn2c(-c3ccc(OC)cc3)nc3ccccc32)cc1	-	-	-	-	.	.
COc1ccc(Cl)cc1S(=O)(=O)NCc1cccs1	-	51.0	-	-	-	-
CCN(CC(=O)NC1CCS(=O)(=O)C1)C(=O)c1ccc(OC)c([N+](=O)[O-])c1 (configuration not stated)	-	-	-	-	.	.
O=C(/C=C/c1cccc(Br)c1)OCC(=O)N1CCN(c2ccccc2)CC1	-	76.0	-	-	-	-
CC(=O)c1ccc(N2CCN(C(=O)C(=O)c3cn(CC(=O)N4CCCCCC4)c4ccccc34)CC2)cc1	-	-	-	-	.	.
COc1cc(NC(=O)Cn2cnc(S(=O)(=O)N3CCC(C)CC3)c2)cc(OC)c1OC	-	-	-	-	.	.
O=C(c1cccs1)N1CCN(Cc2ccccc2[N+](=O)[O-])CC1	-	-	-	-	.	.
Cc1sc2nc(SCC(=O)N3CCOCC3)[nH]c(=O)c2c1-c1ccccc1	-	93	-	-	.	.	GRK2 CP2=-;FAM quench SP=-
O=C(CN(Cc1ccco1)C(=O)c1cccc(F)c1)Nc1ccccc1C(F)(F)F	-	-	-	-	.	.
N#CCc1ccc(NS(=O)(=O)c2ccc(C3CCCCC3)cc2)cc1	-	78	-	-	-	-
Cc1ccc(N(CN2CCCC2=O)C(=O)c2ccccc2)cc1	-	67.0	-	-	-	-
CSc1nc(C)c(C(=O)C[n+]2ccccc2)cc1C#N	-	94	-	-	-	-
O=C(NCc1ccc(Cl)cc1)C(=O)c1cn(CC(=O)N2CCOCC2)c2ccccc12	-	45.0	-	-	-	-
CCc1[nH]nc(C(=O)N2CCCC(Nc3cccc(F)c3)C2)c1C (configuration not stated)	-	-	-	-	.	.
CCNc1nc(NCC)n2c(SCC(=O)Nc3ccccc3OC(F)F)nnc2n1	-	-	-	-	.	.	GRK2 CP2=-;FAM quench SP=-
O=C1c2cccc3c(N4CCCCC4)ccc(c23)C(=O)N1c1ccccn1	-	-	-	-	.	.
SMILES	Efflux pump inh	GRK2 inh	ATG4B inhibitor	CR mimetic SO	GRK2 CP1	Aptamer quench SP	others
O=C(c1ccc(Cl)c(S(=O)(=O)N2CCc3ccccc3C2)c1)N1CCN(c2ccccc2)CC1	-	-	-	-	-	-
Cc1cc(C)nc(NN2C(=O)/C(=C/c3ccccc3)SC2=S)n1	-	-	-	-	.	.
Cc1nn(-c2ccc(Cl)cc2)c(=O)c2ccccc12	-	96	-	-	-	-
CC(CCc1ccccc1)NC(=O)c1ccc(NC(=O)c2ccccc2)cc1 (configuration not stated)	-	-	-	-	.	.
COC(OC)c1ccnc(-c2ccc(OC(=O)c3ccc(F)cc3)cc2)n1	-	59.0	-	-	-	-
COc1cc(/C=C2\SC(=S)N(NC(=O)c3ccc(O)cc3)C2=O)ccc1O	-	-	-	-	.	.
C/C(=N\NC(=O)c1ccc(OC2OCCOC2Oc2ccc(C(=O)N/N=C(\C)c3ccncc3)cc2)cc1)c1ccncc1 (configuration not stated)	-	50	-	-	-	-
CC1Sc2ccc(C(=O)NCc3cccc(C(F)(F)F)c3)cc2NC1=O (configuration not stated)	-	-	-	-	.	.
COc1ccc(CNC(=O)CCCCCNC(=O)N2CCn3c2nc2ccccc23)cc1	-	-	-	-	.	.
CC(=O)c1ccc(Oc2cnccn2)cc1	-	-	-	-	.	.
CC(=O)c1cn(CC(=O)Nc2ccccc2F)c2ccccc12	-	72.0	-	-	-	-
Cc1cccc(C=Nc2ccc3c4c(cccc24)CC3)c1O	-	-	-	-	.	.
C/C(=N\NS(=O)(=O)c1ccc(Br)cc1)c1ccncc1	-	-	-	-	.	.
CC(C)CN(C)C(=O)CC1C(=O)NCCN1C (configuration not stated)	-	-	-	-	.	.
COc1cc(OC)c(C(=O)OCC(=O)NC2CCCCCCC2)cc1OC	-	-	-	-	.	.
CCN(CC(=O)NC1CCS(=O)(=O)C1)C(=O)c1cc(OC)c(OC)c(OC)c1 (configuration not stated)	-	60.0	-	-	-	-
Cc1cc(CN2CCC(n3nccc3NC(=O)c3ccccc3Cl)CC2)cc(C)c1O	-	-	-	-	.	.
CCC1Oc2ccccc2N(CC(=O)NCCCN2CCCCC2C)C1=O (configuration not stated)	-	61	-	-	-	-
CCn1cc(C(=O)O)c(=O)c2cnc(N3CCN(C(=S)Nc4ccccc4C(F)(F)F)CC3)nc21	-	-	-	-	.	.
CC(C)CCn1c(COc2ccccc2)n[nH]c1=S	-	53	-	-	-	-
O=C(NCCc1cccs1)C1CC(c2ccccc2F)=NO1 (configuration not stated)	-	-	-	-	.	.
COc1ccc(-c2cc(C(=O)Nc3cc(OC)cc(C(=O)Nc4cccc(C(F)(F)F)c4)c3)[nH]n2)cc1	-	-	-	-	-	-
COc1ccc(-c2sc3cc4c(cc3c2-c2ccc3c(c2)OCCO3)OCO4)cc1	-	-	-	-	.	.
